Assay results from PubChem BioAssay (Tox21).
Where “and” joins values, the source holds several entries; their conditions need not be identical. Equal entries are not always repeated. Records with an inconclusive call do not appear. A structure can be active in one record and inactive in another. Calls of active or inactive are those of the source. Calls come from the whole dose curve; as a rule, active = well fitted cell-killing curve with a large enough effect in the repeat runs; inconclusive = weak or mixed curves; inactive = no such curve, though single readings can be large or run the other way.
% is set by controls: 0 for no effect and ±100 for the full control effect; potency is the fitted concentration of half-maximal effect.

Assay: qHTS assay for identifying genotoxic compounds that show differential cytotoxicity against isogenic chicken DT40 cell lines with known DNA damage response pathways - Rad54/Ku70 mutant cell line (AID 743015); note: nearly all actives have a fitted effect of over 60% in size
Conditions: DT40 Rad54/Ku70 mutant viability, CellTiter-Glo, 40 h; series mostly up to 66.8 µM; activity change, negative = cytotoxicity: at the top concentration
Description: National Center for Advancing Translational Sciences [NCATS]
NIH Chemical Genomics Center [NCGC]
U.S. Environmental Protection Agency [EPA]
National Institutes of Environmental Health Sciences [NIEHS]
National Toxicology Program [NTP]
U.S. Food and Drug Administration [FDA]
DNA repair pathways play a critical role in cellular homeostasis by repairing DNA damage induced by endogenous processes and xenobiotics. Isogenic chicken DT40 cell lines deficient in different DNA repair pathways can be used to identify genotoxic compounds and aid in characterizing the nature of the DNA damage induced. Two DNA repair-deficient cell lines with disrupted genes, Rad54/Ku70 or Rev3, were used to screen the Tox21 10K compound library. Possible genotoxicity was based on the presence of a significant increase in cytotoxicity in one or more of the DNA repair-deficient cell lines compared to that observed in the parental DNA repair-proficient cell line. CellTiter Glo viability assay (Promega, Madison, WI) was used to measure cell viability in these cells after compound treatment. This assay includes the data from the Rad54/Ku70 mutant cell line.
Tox21 Assay Protocol Summary:
300 DT40 mutant cells in 5 uL/well were dispensed into white, solid-bottom 1536-well plates using a Multidrop Combi (ThermoFisher Scientific, Waltham, MA) dispenser. After the assay plates were incubated at 37 C/5% CO2 for approximately 0.5 hour, 23 nL of compounds dissolved in DMSO, positive controls or DMSO only was transferred into the assay plate by a pintool work station (Kalypsys, San Diego, CA). The assay plates were incubated at 37 C/5% CO2 for 40 hours. After 5 uL per well of CellTiter-Glo reagent was added into each well of the assay plates, the plates were incubated for 30 min at room temperature and the luminescence intensity of the plates was measured using a ViewLux (PerkinElmer, Shelton, CT) plate reader.
With `CCCCN(CC)c1c([N+](=O)[O-])cc(C(F)(F)F)cc1[N+](=O)[O-]` the “activity change, negative = cytotoxicity” value was 9.98% [at 95.1 µM] (inactive). In the case of `Nn1cnnc1`, the Potency was “inactive”. In the case of `CC(C)(c1cc(Cl)c(O)c(Cl)c1)c1cc(Cl)c(O)c(Cl)c1`, the “activity change, negative = cytotoxicity” value was -1.64% (inactive). With `Brc1ccc(Oc2cc(Br)c(Br)cc2Br)c(Br)c1` the Potency was “inactive”. With `CCN(CC)N=O` the Potency was “inactive”. With `CCc1cccc(CC)c1N(COC)C(=O)CCl` the Potency was 29.6 µM (active) and 10.9 µM (active). For `Cc1ccc(N)c(N)c1`, the Potency was 48.7 µM (active) and 21.7 µM (active). For `CCOc1cc(Oc2ccc(C(F)(F)F)cc2Cl)ccc1[N+](=O)[O-]`, the Potency was 54.5 µM (active). For `CCN(CC)C(=O)/C(Cl)=C(\C)OP(=O)(OC)OC`, the Potency was “inactive”. For `CC(C)=CC1C(C(=O)OCc2coc(Cc3ccccc3)c2)C1(C)C` (stereo not given), the Potency was “inactive and 43.2 µM (active)”. With `N[C@@H](Cc1ccc(N(CCCl)CCCl)cc1)C(=O)O` the Potency was 2.37 µM (active) and 8.28 µM (active). With `C#C[C@]1(O)CC[C@H]2[C@@H]3CCC4=CC(=O)CC[C@]4(C)[C@H]3CC[C@@]21C` the Potency was “inactive”. With `Nc1ccncc1` the Potency was “inactive”. With `O=[N+]([O-])c1cccc2ccccc12` the Potency was “inactive”. For `N#CCCCl`, the Potency was “inactive”. In the case of `C[C@]12CCC(=O)C[C@@H]1CC[C@@H]1[C@@H]2CC[C@]2(C)[C@@H](O)CC[C@@H]12`, the “activity change, negative = cytotoxicity” value was 2.94% (inactive). In the case of `C=C(C)C(=O)OCC1CO1` (stereo not given), the Potency was “inactive”. In the case of `N#CC(Br)Br`, the Potency was “inactive”. In the case of `CCC(CC)Nc1c([N+](=O)[O-])cc(C)c(C)c1[N+](=O)[O-]`, the Potency was “inactive and 54.4 µM (active)”. For `Oc1cc(Cl)c(Cl)cc1Cl`, the Potency was “inactive and 61.1 µM (active)”. In the case of `O=[N+]([O-])c1c(Cl)c(Cl)c(Cl)c(Cl)c1Cl`, the Potency was “inactive and 61.1 µM (active)”. For `c1nc[nH]n1`, the Potency was “inactive”. For `Oc1ccc(-c2ccccc2)cc1`, the “activity change, negative = cytotoxicity” value was -3.5% (inactive). With `Cc1cc(C)cc(C)c1` the Potency was “inactive”. With `O=P(O)(O)CCCl` the Potency was “inactive”. For `O=[N+]([O-])c1ccc(O)c([N+](=O)[O-])c1`, the Potency was 54.5 µM (active). For `CC(C)N(C(=O)SCC(Cl)=C(Cl)Cl)C(C)C`, the Potency was “inactive and 30.6 µM (active)”. With `c1cc(OCC2CO2)ccc1Cc1ccc(OCC2CO2)cc1` (stereo not given) the Potency was 61.4 µM (active) and 15.4 µM (active). For `CC(C)Oc1cc(-n2nc(C(C)(C)C)oc2=O)c(Cl)cc1Cl`, the Potency was 60.3 µM (active) and 4.86 µM (active). In the case of `CCCCOCCOP(=O)(OCCOCCCC)OCCOCCCC`, the Potency was 48.6 µM (active). With `O=S(=O)(Oc1ccc(Cl)cc1)c1ccc(Cl)cc1` the “activity change, negative = cytotoxicity” value was -17.4% (inactive). With `C#CCOS(=O)OC1CCCCC1Oc1ccc(C(C)(C)C)cc1` (stereo not given) the Potency was 4.33 µM (active) and 2.43 µM (active). In the case of `COc1ccc(C=O)cc1`, the Potency was “inactive”. In the case of `C=C(C)[C@H]1Cc2c(ccc3c2O[C@@H]2COc4cc(OC)c(OC)cc4[C@@H]2C3=O)O1`, the Potency was 75 nM (active) and 9.8 nM (active) and 8.6 nM (active). In the case of `CCN(CC)C(=O)SCc1ccc(Cl)cc1`, the Potency was 24.3 µM (active). With `CNC(=O)Oc1cccc2c1OC(C)(C)O2` the Potency was “inactive”. With `CN(C)c1ccc(C(=O)c2ccc(N(C)C)cc2)cc1` the Potency was 1.35 µM (active) and 1.37 µM (active). With `C1=Cc2cccc3cccc1c23` the “activity change, negative = cytotoxicity” value was -8.99% (inactive). With `CCCCC(CC)COC(=O)c1ccc(C(=O)OCC(CC)CCCC)c(C(=O)OCC(CC)CCCC)c1` (stereo not given) the Potency was “inactive”. In the case of `CCCCCCOC(=O)c1ccccc1C(=O)OCCCCCC`, the “activity change, negative = cytotoxicity” value was 15% [at 95.1 µM] (inactive).
